Assay [1] deals with T1, Muscle, skeletal receptor tyrosine-protein kinase (Homo sapiens) (UniProt O15146).
T1 sequence (whole entry): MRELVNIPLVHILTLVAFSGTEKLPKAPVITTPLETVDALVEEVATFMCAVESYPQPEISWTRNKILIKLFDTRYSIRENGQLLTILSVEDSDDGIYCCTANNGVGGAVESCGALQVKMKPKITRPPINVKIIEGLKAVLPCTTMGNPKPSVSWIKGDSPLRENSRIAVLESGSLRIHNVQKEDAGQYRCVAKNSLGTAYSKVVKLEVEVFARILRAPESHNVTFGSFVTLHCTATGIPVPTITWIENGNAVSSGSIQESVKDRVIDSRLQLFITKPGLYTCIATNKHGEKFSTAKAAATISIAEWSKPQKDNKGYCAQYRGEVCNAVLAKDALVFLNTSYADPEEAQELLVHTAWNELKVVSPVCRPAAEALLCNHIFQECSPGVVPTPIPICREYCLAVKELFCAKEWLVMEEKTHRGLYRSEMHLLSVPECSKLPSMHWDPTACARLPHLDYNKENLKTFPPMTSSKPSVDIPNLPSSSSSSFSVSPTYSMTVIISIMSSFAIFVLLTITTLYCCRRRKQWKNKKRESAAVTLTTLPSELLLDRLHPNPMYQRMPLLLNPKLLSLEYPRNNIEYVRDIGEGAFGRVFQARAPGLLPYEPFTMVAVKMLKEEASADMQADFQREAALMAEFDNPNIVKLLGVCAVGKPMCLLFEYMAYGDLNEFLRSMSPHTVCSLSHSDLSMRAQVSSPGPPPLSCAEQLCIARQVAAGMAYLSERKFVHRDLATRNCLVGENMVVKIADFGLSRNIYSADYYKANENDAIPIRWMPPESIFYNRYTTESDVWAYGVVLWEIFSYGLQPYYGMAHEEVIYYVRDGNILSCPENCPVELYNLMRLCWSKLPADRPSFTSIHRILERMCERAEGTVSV
The conditions noted are these: at 1 µM.

In assay [2] the target is Platelet-derived growth factor receptor alpha (Homo sapiens) (UniProt P16234). The following applies: at 0.1 µM.
Chain of Platelet-derived growth factor receptor alpha (Homo sapiens) (P16234 whole entry): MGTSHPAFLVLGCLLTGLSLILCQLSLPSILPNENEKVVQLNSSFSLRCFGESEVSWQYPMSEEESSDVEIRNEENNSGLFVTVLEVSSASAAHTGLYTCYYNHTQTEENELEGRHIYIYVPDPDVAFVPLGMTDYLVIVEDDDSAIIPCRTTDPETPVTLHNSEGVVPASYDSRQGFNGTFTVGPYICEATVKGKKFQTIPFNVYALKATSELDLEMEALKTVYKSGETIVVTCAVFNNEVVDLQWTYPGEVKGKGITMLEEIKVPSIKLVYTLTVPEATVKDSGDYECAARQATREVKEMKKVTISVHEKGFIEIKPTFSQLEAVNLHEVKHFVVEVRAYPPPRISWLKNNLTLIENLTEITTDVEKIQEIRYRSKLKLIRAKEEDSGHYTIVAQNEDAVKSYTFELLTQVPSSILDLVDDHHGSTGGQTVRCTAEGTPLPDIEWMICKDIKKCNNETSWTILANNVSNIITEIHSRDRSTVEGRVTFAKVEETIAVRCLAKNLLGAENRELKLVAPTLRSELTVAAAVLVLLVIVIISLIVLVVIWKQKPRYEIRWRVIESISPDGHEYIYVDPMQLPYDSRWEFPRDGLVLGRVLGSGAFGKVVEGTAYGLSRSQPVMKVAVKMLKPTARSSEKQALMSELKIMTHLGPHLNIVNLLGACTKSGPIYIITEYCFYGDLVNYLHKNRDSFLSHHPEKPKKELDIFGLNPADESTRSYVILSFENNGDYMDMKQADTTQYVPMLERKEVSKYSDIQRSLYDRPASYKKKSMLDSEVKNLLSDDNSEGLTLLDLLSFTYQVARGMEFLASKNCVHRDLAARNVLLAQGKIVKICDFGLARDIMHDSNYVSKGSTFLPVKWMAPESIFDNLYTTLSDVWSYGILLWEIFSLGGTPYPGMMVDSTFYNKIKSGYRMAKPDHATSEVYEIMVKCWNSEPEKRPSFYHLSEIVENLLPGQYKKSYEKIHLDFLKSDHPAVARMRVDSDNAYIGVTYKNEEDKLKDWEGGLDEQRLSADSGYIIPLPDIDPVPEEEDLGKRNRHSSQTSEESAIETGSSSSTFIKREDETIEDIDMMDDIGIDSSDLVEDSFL
Assay [3] shares this target. The conditions noted are these: at 1 µM.
The test system of assay [4] is Platelet-derived growth factor receptor alpha (Homo sapiens), P16234 [D842V]. The conditions noted are these: at 0.1 µM.
Chain of Platelet-derived growth factor receptor alpha (Homo sapiens), P16234 [D842V] (P16234 whole entry D842V): as the sequence (P16234 whole entry) above, with D842V counted along it
Assay [5] shares this test system. The following applies: at 1 µM.
In assay [6] the test system is Platelet-derived growth factor receptor alpha (Homo sapiens), P16234 [T674I]. The following applies: at 0.1 µM.
Chain of Platelet-derived growth factor receptor alpha (Homo sapiens), P16234 [T674I] (P16234 whole entry T674I): as the sequence (P16234 whole entry) above, with T674I counted along it
The test system is the same in assay [7]. The conditions noted are these: at 1 µM.
The test system of assay [8] is Platelet-derived growth factor receptor alpha (Homo sapiens), P16234 [V561D]. The following applies: at 0.1 µM.
Chain of Platelet-derived growth factor receptor alpha (Homo sapiens), P16234 [V561D] (P16234 whole entry V561D): as the sequence (P16234 whole entry) above, with V561D counted along it
Assay [9] has the same test system. The conditions noted are these: at 1 µM.
Assay [10] concerns the target Platelet-derived growth factor receptor beta (Homo sapiens) (UniProt P09619). The following applies: at 0.1 µM.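 Also: reported value is the mean percent inhibition of the kinase.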

Chain of Platelet-derived growth factor receptor beta (Homo sapiens) (P09619 whole entry): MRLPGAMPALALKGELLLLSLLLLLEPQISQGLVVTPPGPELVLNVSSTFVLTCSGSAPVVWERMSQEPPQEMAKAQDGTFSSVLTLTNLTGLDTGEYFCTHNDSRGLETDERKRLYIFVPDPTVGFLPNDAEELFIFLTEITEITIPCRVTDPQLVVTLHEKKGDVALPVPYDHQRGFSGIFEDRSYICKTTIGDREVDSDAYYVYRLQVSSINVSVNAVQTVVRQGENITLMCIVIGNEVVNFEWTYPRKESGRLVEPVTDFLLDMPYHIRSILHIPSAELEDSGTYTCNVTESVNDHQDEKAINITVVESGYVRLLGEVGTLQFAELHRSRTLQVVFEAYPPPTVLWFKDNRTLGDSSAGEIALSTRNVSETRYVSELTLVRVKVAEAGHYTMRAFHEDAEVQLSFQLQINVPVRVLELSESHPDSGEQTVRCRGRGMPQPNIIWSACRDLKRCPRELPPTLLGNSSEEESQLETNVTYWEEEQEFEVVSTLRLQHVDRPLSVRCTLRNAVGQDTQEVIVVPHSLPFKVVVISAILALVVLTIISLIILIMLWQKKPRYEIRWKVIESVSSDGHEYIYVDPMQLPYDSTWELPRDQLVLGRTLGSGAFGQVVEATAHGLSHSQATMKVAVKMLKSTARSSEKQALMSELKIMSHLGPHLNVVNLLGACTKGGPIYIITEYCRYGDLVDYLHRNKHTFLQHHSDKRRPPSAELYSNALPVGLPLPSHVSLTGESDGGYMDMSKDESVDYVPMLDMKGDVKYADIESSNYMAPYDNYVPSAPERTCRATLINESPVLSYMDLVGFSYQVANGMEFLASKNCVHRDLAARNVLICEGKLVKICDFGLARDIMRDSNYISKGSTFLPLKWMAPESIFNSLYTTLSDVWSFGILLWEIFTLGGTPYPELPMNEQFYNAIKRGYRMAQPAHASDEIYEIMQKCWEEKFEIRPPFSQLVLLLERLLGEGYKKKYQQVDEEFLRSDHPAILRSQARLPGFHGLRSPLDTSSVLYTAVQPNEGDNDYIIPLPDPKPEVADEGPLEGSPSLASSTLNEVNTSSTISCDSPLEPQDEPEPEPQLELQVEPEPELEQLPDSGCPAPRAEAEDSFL

As a reminder, the inhibition is the relative decrease from the control value, in per cent. On to `N#Cc1c(NC(=O)c2ccc(F)cc2)sc2c1CCCC2`, for which the inhibition in assay [1] came out at 2.55%; in [2], 5.56%; in assay [3], 7.32%; in assay [4], 1.23%; in assay [5], 1%; in [6], 3.5%. Also, the inhibition in assay [7] was 3.1%; in assay [8], 0.92%; in assay [9], 3.17%; in [10], 1.37%.
In the case of `Clc1ccc(-c2nn3ncccc3c2-c2ccnc(Nc3ccccc3)n2)cc1`, the inhibition in [1] stood at 1.46%; in assay [2], 6.5%; in assay [3], 31.3%; in assay [4], 6.95%; in assay [5] it was 18.8%; in assay [6], 3.65%. The inhibition in assay [7] stood at 8.75%; in [8] it was 12.4%; in [9], 42%; in [10] it was 6.84%.
For `COc1cccc(-n2ncc3c(N/N=C/c4ccc(F)cc4)ncnc32)c1`, the inhibition in assay [1] was 9.49%; in assay [2], 15.8%; in [3], 42.1%; in [4], 9.48%; in assay [5] it was 45.4%; in assay [6], 9.07%. Further, the inhibition in [7] was 29.6%; in [8], 8.4%; in [9], 37.1%; in assay [10], 12.8%.
With `COc1cc2c(cc1Nc1nc(Nc3ccsc3C(N)=O)c3cc[nH]c3n1)N(C(=O)CN(C)C)CCC2(C)C`, the inhibition stood at 62.4% in [1]; 21.6% in assay [2]; 63.2% in assay [3]; 5.04% in assay [4]; 20.5% in assay [5]; 8.69% in assay [6]. Further, the inhibition in assay [7] was determined as 16.9%; in [8], 13.1%; in assay [9] it was 46.1%; in assay [10], 15.1%.
For the molecule `[O-][S+]1CCN(Cc2ccc(-c3ccc4ncnc(Nc5ccc(OCc6cccc(F)c6)c(Cl)c5)c4c3)o2)CC1`, the inhibition in [1] turned out to be 2.81%; in assay [2] it was 7.43%; in [3], 13.2%; in assay [4], 4.45%; in [5], 6.91%; in assay [6] it was 4%. The inhibition in assay [7] stood at 6.97%; in [8], 3.95%; in [9], 8.29%; in assay [10], 4.69%.
Turning to `COc1cc(N2CCN(C(C)C)CC2)ccc1Nc1nc(Nc2ccc(F)cc2C(N)=O)c2cc[nH]c2n1`, the inhibition in [1] was 13.2%; in assay [2] it was 3.76%; in [3], 31.1%; in assay [4] it was 1.57%; in [5], 21.6%; in assay [6], 1.91%. The inhibition in assay [7] turned out to be 5.04%; in [8], 1.82%; in [9] it was 21.8%; in assay [10], 5.8%.
Regarding `c1cc(-c2cnn3nc(N4CCOCC4)ccc23)nc(NC2CC2)n1`, the inhibition in assay [1] was determined as 9.05%; in assay [2], 31.9%; in assay [3], 76.8%; in [4], 21.2%; in assay [5] it was 75.8%; in assay [6], 2.78%. Further, the inhibition in assay [7] came to 17.5%; in [8], 18.1%; in assay [9], 72.4%; in assay [10] it was 12.5%.
As for `Fc1cccc(COc2ccc(Nc3ncnc4sc(-c5ccco5)cc34)cc2Cl)c1`, the inhibition in [1] was 3.44%; in assay [2] it was 13.5%; in [3] it was 19.9%; in [4], 3%; in assay [5], 2.87%; in assay [6], 6.38%. Moreover, the inhibition in [7] was 15.5%; in assay [8], 6.49%; in assay [9] it was 4.1%; in [10], 7.85%.
As to `NC(=O)c1sc(-n2cnc3ccc(C(F)(F)F)cc32)cc1OCc1ccccc1Br`, the inhibition came to 2.38% in [1]; 4.59% in assay [2]; 11% in assay [3]; 1.61% in assay [4]; 5.02% in assay [5]; 5.32% in [6]. Further, the inhibition in assay [7] was 5.62%; in assay [8] it was 3.53%; in [9], 4.84%; in [10], -1.07%.
For the molecule `COC(=O)c1sc(-n2cnc3cc(OC)c(OC)cc32)cc1OCc1ccccc1C(F)(F)F`, the inhibition in assay [1] turned out to be 48.1%; in assay [2], 26.1%; in assay [3] it was 66.3%; in assay [4], 18%; in assay [5], 66.5%; in [6], 9.67%. Moreover, the inhibition was 44.6% in assay [7], 22.2% in assay [8], 70.6% in [9] and 14.9% in [10].
Turning to `CCn1c(-c2nonc2N)nc2cnc(Oc3cccc(NC(=O)c4ccc(N(C)C)cc4)c3)cc21`, the inhibition in assay [1] was 2.13%; in assay [2], 4.44%; in [3], 6.4%; in assay [4], 1.28%; in assay [5] it was 1.65%; in [6], 2.82%. The inhibition was 4.91% in assay [7], 1.85% in assay [8], 6.18% in assay [9] and 3.88% in assay [10].
Turning to `CCNC(=O)O[C@H]1CN[C@H](C#Cc2cc3ncnc(Nc4ccc(OCc5cccc(F)c5)c(Cl)c4)c3s2)C1`, the inhibition came to 3.77% in assay [1]; 5.36% in assay [2]; 8.44% in assay [3]; 1.55% in assay [4]; 1.32% in assay [5]; 4.01% in [6]. In addition, the inhibition in assay [7] is 3.06%; in assay [8], 1.45%; in [9] it was 1.92%; in assay [10], 2.77%.
For `COc1ccc2c(-c3ccnc(Nc4cccc(OC(F)(F)F)c4)n3)cnn2n1`, the inhibition in assay [1] is 11.5%; in assay [2] it was 9.71%; in assay [3], 30.5%; in assay [4], -0.9%; in [5] it was 13.4%; in assay [6], 7.01%. Besides, the inhibition in assay [7] is 9.76%; in assay [8], 5.14%; in [9] it was 19.4%; in assay [10] it was 4.02%.
For `CC(C)COC(=O)c1ccc2c(c1)/C(=C/Nc1ccc(S(N)(=O)=O)cc1)C(=O)N2`, the inhibition in assay [1] came to 51.3%; in [2] it was 53.2%; in assay [3] it was 84.3%; in assay [4], 60.7%; in assay [5], 93.1%; in [6], 4.41%. For the same molecule, the inhibition in [7] is 38.9%; in assay [8], 44.7%; in assay [9] it was 88.4%; in [10] it was 66.3%.
Turning to `CN1CCC(n2cnc(-c3ccc(F)cc3)c2-c2ccnc(N)n2)CC1`, the inhibition in [1] was determined as 3.89%; in assay [2], 6.86%; in assay [3], 25.6%; in assay [4] it was 3.56%; in assay [5], 17.9%; in assay [6] it was 4.48%. In addition, the inhibition in assay [7] is 5.18%; in assay [8] it was 4.45%; in [9], 16.9%; in assay [10] it was 4.26%.
On to `Fc1ccc(-c2nn3ncccc3c2-c2ccnc(Nc3ccc4c(c3)OCCO4)n2)cc1`, for which the inhibition in [1] amounted to 3.55%; in assay [2] it was 15.1%; in assay [3], 54.8%; in assay [4] it was 12.1%; in [5] it was 56.1%; in [6], 5.87%. For the same molecule, the inhibition in assay [7] came to 17.9%; in assay [8], 21.9%; in assay [9], 72%; in assay [10], 29.3%.
As to `COc1cc2ncn(-c3cc(OCc4ccccc4C(F)(F)F)c(C(=O)N(C)C)s3)c2cc1OC`, the inhibition in assay [1] turned out to be 2.19%; in [2], 11%; in assay [3], 39.9%; in assay [4], 4.06%; in assay [5] it was 23.9%; in [6] it was 2.17%. For the same molecule, the inhibition in [7] amounted to 1.13%; in [8], 5.15%; in [9], 26.5%; in assay [10], 6.2%.
As for `Cc1cccc2c1NC(=O)/C2=N\Nc1ccc(S(N)(=O)=O)cc1`, the inhibition came out at 5.17% in assay [1]; 7.81% in assay [2]; 17.4% in assay [3]; 0.21% in assay [4]; 8.1% in assay [5]; 3.33% in assay [6]. In addition, the inhibition in assay [7] came to 7.27%; in assay [8] it was 13.4%; in [9], 41.3%; in assay [10], 2.52%.
With `COC(=O)Nc1nc2ccc(S(=O)(=O)c3ccc(NC(=O)Nc4cc(C(F)(F)F)ccc4F)cc3)cc2[nH]1`, the inhibition in [1] turned out to be 4.85%; in [2] it was 2.65%; in assay [3], 4.3%; in [4] it was 3.19%; in assay [5], 0.61%; in assay [6], 3.85%. In addition, the inhibition in assay [7] came out at 2.62%; in assay [8] it was 2.98%; in assay [9], 3.2%; in assay [10], 5.73%.

The record behind these values is ChEMBL document CHEMBL1961873, “Compounds: GSK PKIS; Assays: Nanosyn kinase panel” (2012).
